Test results: PubChem BioAssay (Tox21)
Results filed as inconclusive are left out. A call without a number means that no potency is given here. Active and inactive are the calls of the source. Calls come from the whole dose curve; as a rule, active = well fitted cell-killing curve with a large enough effect in the repeat runs; inconclusive = weak or mixed curves, or effect the other way; inactive = flat fitted curve, though single readings scatter.

Legend:
[1] = cAMP Responsive Elements (CRE) small molecule antagonists, cell-based qHTS assay: qHTS cell viability counter screen (AID 2060913); settings: CRE-bla HEK293T viability, CellTiter-Glo luminescence, 5 h; series mostly up to 92.4 µM; note: nearly all actives have a fitted effect of over 40% in size
How it was run: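 Cytotoxicity read in the same wells as the CRE-bla HEK293T antagonist assay: after 3 h compound with 0.25 uM NKH477 final and 2 h beta-lactamase substrate, CellTiter-Glo luminescence measured.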

[2] = cAMP Responsive Elements (CRE) small molecule agonists, cell-based qHTS assay: qHTS cell viability counter screen (AID 2060914); settings: CRE-bla HEK293T viability, CellTiter-Glo luminescence, 5 h; series mostly up to 92.4 µM;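 note: viability read after 3 h of compound exposure; nearly all actives have a fitted effect of over 50% in size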
How it was run: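 CRE-bla HEK293T cells in 10% dialyzed FBS medium were exposed to compounds for 3 h at 37C after 18 h plating. CellTiter-Glo was then added in the same wells, and luminescence was read after 30 min at room temperature.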
Potency is the fitted concentration of half-maximal effect.

| Compound | Potency [1] | Potency [2] |
| --- | --- | --- |
| OC[C@@H](O)[C@H](O)[C@@H](O)[C@@H](O)CO | inactive | inactive |
| Cc1cc(C2(c3cc(C)c(O)cc3C)OS(=O)(=O)c3ccccc32)c(C)cc1O | inactive | inactive |
| CCOCC(C)O (stereo not drawn) | inactive | inactive |
| c1ccc(-c2ccc(C(c3ccccc3)n3ccnc3)cc2)cc1 (stereo not drawn) | inactive | inactive |
| CCO[Si](OCC)(OCC)c1ccccc1 | inactive | inactive |
| C[N+](C)(C)CCOC(N)=O | inactive | inactive |
| CCCc1ncc(C(=O)O)s1 | inactive | inactive |
| C[C@H]1c2cccc(O)c2C(O)=C2C(=O)[C@]3(O)C(O)=C(C(N)=O)C(=O)[C@@H](N(C)C)[C@@H]3[C@@H](O)[C@@H]21 | inactive | inactive |
| O=Cc1ccccc1Cl | inactive | inactive |
| CC(=O)c1ccc2c(c1)Cc1ccccc1-2 | inactive | inactive |
| Nc1ccc(S(=O)(=O)NCc2ccccc2)cc1 | inactive | inactive |
| COC(C)=O | inactive | inactive |
| C=Cc1ccc(O)c(OC)c1 | inactive | inactive |
| CC(=O)OCc1ccc2c(c1)OCO2 | inactive | inactive |
| Cn1cnc2ncnc(N)c21 | inactive | inactive |
| CCCCCCCCCCn1cc[n+](CCCCCCCCCC)c1C | 24.4 µM (active) | 48.6 µM (active) |
| CCCCC(CC)C(=O)OCCOCCOCCOC(=O)C(CC)CCCC (stereo not drawn) | inactive | inactive |
| O=C(OCCc1ccccc1)c1ccccc1 | inactive | inactive |
| CCn1nc(Cc2ccccc2)cc1C1CCN(C[C@H]2C[C@H](N(C)[C@@H](C(=O)O)C(C)C)C[C@@H]2c2cccc(F)c2)CC1 | inactive | inactive |
